# The supplement of paper PMC13380429
# Where a name gives a salt, the structure may show the parent alone.
# Test system: Vero E6 infected with SARS-CoV-2
# Assay: morphology score (similarity to uninfected cells); higher = more like uninfected cells
# Details: 24 h
row,SMILES,morphology score
1,CCN(c1ccccc1)c1cc(=NC)n(C)c(C)n1 (10 µM),0.203
2,CC1=C(CCC(=O)O)c2cc3[nH]c(cc4nc(cc5[nH]c(cc1n2)c(C)c5C(C)O)C(C)=C4C(C)O)c(C)c3CCC(=O)O (stereo not given) [hematoporphyrin] (10 µM),-0.184
3,N[C@@H](Cc1cc(CP(=O)(O)O)cc(-c2ccccc2Cl)c1)C(=O)O (10 µM),0.0155
4,CO[C@H]1C[C@H](O[C@@H]2/C(C)=C/C[C@@H]3C[C@@H](C[C@]4(CC[C@H](C)[C@@H](C5CCCCC5)O4)O3)OC(=O)[C@@H]3C=C(C)/C(=N/O)[C@H]4OC/C(=C\C=C\[C@@H]2C)[C@]43O)O[C@@H](C)[C@@H]1O [selamectin] (10 µM),0.602
5,CC(C(=O)O)c1ccc2c(c1)Cc1cccnc1O2 (stereo not given) [pranoprofen] (10 µM),-0.152
6,COc1c(C)c2c(c(O)c1C/C=C(\C)CCC(=O)O)C(=O)OC2 [mycophenolic-acid] (10 µM),-0.0923
7,O=C1Nc2cc(Cl)c(Cl)cc2N2CCNC[C@H]12 (10 µM),0.179
8,N=C(Nc1ccccc1)Nc1ccccc1 [diphenylguanidine] (10 µM),0.216
9,OC[C@H]1O[C@@H](OCCc2ccc(O)cc2)[C@H](O)[C@@H](O)[C@@H]1O [salidroside] (10 µM),0.0363
10,CC[C@H]1CN2CCc3cc(OC)c(OC)cc3[C@@H]2C[C@@H]1C[C@H]1NCCc2cc(OC)c(OC)cc21 [emetine] (0.833333 µM),-0.193
11,N#Cc1nn(-c2c(Cl)cc(C(F)(F)F)cc2Cl)c(N)c1[S+]([O-])C(F)(F)F (stereo not given) [fipronil] (10 µM),0.0672
12,Cc1c(F)cc(C(=O)NC2CC2)cc1-c1c(F)cn2c(C(C)(C)C)nnc2c1F (10 µM),-0.202
13,CC(=O)Nc1ccc(S(=O)(=O)Nc2ccc([N+](=O)[O-])cc2)cc1 [sulfanitran] (10 µM),-0.126
14,Cn1ncc(Cl)c1-c1cc(C(=O)N[C@H](CN)Cc2ccc(F)c(F)c2)oc1Cl [uprosertib] (10 µM),0.441
15,CCOC(=O)Nc1ccc2c(c1)N(C(=O)CCN(CC)CC)c1ccccc1S2 [ethacizin] (10 µM),0.00909
16,C[C@@H](Oc1cc(-n2cnc3ccc(CN4CCN(C)CC4)cc32)sc1C(N)=O)c1ccccc1C(F)(F)F (0.833333 µM),0.0643
17,CC1=C(C(=O)O)N2C(=O)[C@@H](NC(=O)[C@H](N)C3=CCC=CC3)[C@H]2SC1 [cephradine] (10 µM),0.0689
18,CC[C@@H](c1cccc(O)c1)[C@@H](C)CN(C)C [Tapentadol (hydrochloride)] (10 µM),0.0731
19,C/C(=N\c1ccccc1N)c1c(C)cc(=O)n(O)c1O (10 µM),-0.169
20,N#Cc1ccccc1-c1cc(-c2ccccn2)cn(-c2ccccc2)c1=O [Perampanel] (10 µM),0.11

row,SMILES,morphology score
1,CC(C)Cn1cnc2c(N)nc3ccccc3c21 [imiquimod] (10 µM),0.0803
2,Cc1c(C2CCN(CCc3ccccc3)CC2)noc1-c1ccc(Cl)cc1 (10 µM),0.195
3,CCc1c2c(nc3ccc(O)cc13)-c1cc3c(c(=O)n1C2)COC(=O)[C@]3(O)CC (0.833333 µM),-0.131
4,N#CC(c1ccc(Cl)cc1)c1c(Cl)cc(-n2ncc(=O)[nH]c2=O)cc1Cl (stereo not given) [diclazuril] (10 µM),0.16
5,CC[C@@H]([C@H](C)O)n1ncn(-c2ccc(N3CCN(c4ccc(OC[C@@H]5CO[C@@](Cn6cncn6)(c6ccc(F)cc6F)C5)cc4)CC3)cc2)c1=O [posaconazole] (0.833333 µM),0.204
6,CNC(=O)c1cc(Oc2ccc(NC(=O)Nc3cc(C(C)(C)C)nn3-c3ccc4ncccc4c3)c(F)c2)ccn1 [rebastinib] (0.833333 µM),0.567
7,CCOC(=O)N1CCC(=C2c3ccc(Cl)cc3CCc3cccnc32)CC1 [loratadine] (10 µM),0.221
8,O=C(c1cc2ccccc2o1)N1CCN(Cc2ccccc2)CC1 [befuraline] (10 µM),-0.00895
9,CN(C)c1nc(N)c(C(=O)Nc2cccnc2)nc1Cl (10 µM),0.226
10,COC1CCN(C(=O)c2cc(Cc3n[nH]c(=O)c4ccccc34)ccc2F)CC1 (10 µM),0.118
11,COc1cc(OC)cc(N(CCNC(C)C)c2ccc3ncc(-c4cnn(C)c4)nc3c2)c1 [erdafitinib] (0.833333 µM),0.151
12,O=C(O)Cc1sc(-c2ccccc2)nc1-c1ccc(Cl)cc1 [fentiazac] (10 µM),0.0803
13,C[C@]1(Cn2ccnn2)[C@H](C(=O)O)N2C(=O)C[C@H]2S1(=O)=O [tazobactam] (10 µM),0.0668
14,CCOC(=O)[C@H](CCc1ccccc1)N[C@@H](C)C(=O)N1Cc2ccccc2C[C@H]1C(=O)O [quinapril] (10 µM),-0.145
15,CCC(=O)O[C@H]1CC[C@H]2[C@@H]3CCC4=CC(=O)CC[C@]4(C)[C@H]3CC[C@]12C (10 µM),-0.129
16,CCCC[C@@]1(C2CCCC2)Cc2cc(OCCCC(=O)O)c(Cl)c(Cl)c2C1=O (10 µM),-0.08
17,C=CC1=C(C(=O)O)N2C(=O)[C@@H](NC(=O)/C(=N\O)c3csc(N)n3)[C@H]2SC1 [cefdinir] (10 µM),-0.118
18,Nc1nc(O)c2ncn(CCC(CO)CO)c2n1 [penciclovir] (10 µM),0.0743
19,CO[C@H]1CC[C@H](N2C(=O)CNc3ncc(-c4ccc(C(C)(C)O)nc4)nc32)CC1 (0.833333 µM),0.21
20,CCC(CC)COC(=O)[C@H](C)N[P@](=O)(OC[C@H]1O[C@@](C#N)(c2ccc3c(N)ncnn23)[C@H](O)[C@@H]1O)Oc1ccccc1 [Remdesivir] (10 µM),0.761
